Screens deposited in PubChem by National Center for Advancing Translational Sciences (NCATS).
Rows were chosen to be rich in hits. Some 3.9% of all compounds tested hit in one or more screens of this group.
HTT prom inh = inhibits huntingtin promoter activity. hit rate 0.93% among 48,000. HEK293 HTT promoter firefly luciferase reporter, 24 h. Potency, µM (titrated, usually from 57.5 µM), for the others: at the top dose activity change, negative = inhibition, most hits filed as inhibitors; note: potency is the fitted concentration of half-maximal effect; nearly all actives have a fitted effect of over 50% in size
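Luminescence was read after Dual-Glo reagent and a 10 min room-temperature incubation. Values were normalized to vehicle (0% activity) and zero RLU (-100% activity). Reporter HEK293 cells had been exposed to compounds (up to 57.5 uM final) for 24 h.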
p53null 39C tox = kills p53 null cells at the nonpermissive temperature; H1299 p53-null (neo) cells, 39C, ATPlite viability, 24 h; hit rate 0.97% among 55,000; Potency, µM (highest dose often 46.1 µM), inactives show at the highest dose activity, negative = cell killing, hits mostly cytotoxic;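 note: potency is the fitted concentration of half-maximal effect; 0% = DMSO only and -100% = full killing by 100 µM tamoxifen; nearly all actives have a fitted effect of over 50% in size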
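Cells seeded at 600/well, 37C overnight. Compound added (up to 46 uM), plates shifted to 39C for 24 hr. ATPlite added, luminescence read after 20 min at room temperature.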
GPR32 ag = agonists of human resolvin D1 receptor DRV1 (GPR32). hit rate 2.5% among 48,000. O75388. activation, % at 76.9 µM. CHO-K1 GPR32 beta-arrestin PathHunter luminescence, 90 min; zero percent set by DMSO-only wells;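 active = activation of at least 60% and not above a set upper limit, about 1 call in 100 departs from these limits; inconclusive = activation of 40% to 60%, or above that upper limit; inactive = activation under 40%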; note: 0% is about no effect
Target sequence (O75388 whole entry, looked up): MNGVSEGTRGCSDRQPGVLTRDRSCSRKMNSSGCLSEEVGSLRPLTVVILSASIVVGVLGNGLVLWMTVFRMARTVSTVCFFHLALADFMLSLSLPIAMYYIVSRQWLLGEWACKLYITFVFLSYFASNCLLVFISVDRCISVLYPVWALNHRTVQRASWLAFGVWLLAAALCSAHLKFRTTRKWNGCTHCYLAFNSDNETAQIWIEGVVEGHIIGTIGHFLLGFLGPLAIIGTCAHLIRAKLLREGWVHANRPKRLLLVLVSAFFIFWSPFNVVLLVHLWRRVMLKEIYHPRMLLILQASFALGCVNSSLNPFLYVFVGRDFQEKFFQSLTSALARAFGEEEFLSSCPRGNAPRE
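Beta-arrestin recruitment read-out: luminescence from complemented beta-Gal in CHO-K1 GPR32 PathHunter cells, measured 1 h after detection reagent at ambient temperature following 90 min compound exposure at 37 °C; DMSO served as basal (EC0) control.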
p53null 32C tox = kills p53 null cells at the permissive temperature | H1299-neo p53 null cells, ATP luminescence, 24 h, 32C | Potency, µM (highest dose often 46.1 µM), for inactives: at the highest dose activity change, negative = cytotoxicity, hits mostly cytotoxic | hit rate 0.62% among 55,000;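 note: potency is the fitted concentration of half-maximal effect; 0% = DMSO only and -100% = full killing by 100 µM tamoxifen; nearly all actives have a fitted effect of over 55% in size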
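H1299-neo (p53-null) cells, 600/well, were pre-incubated overnight at 37C, then exposed to compounds at up to 46 uM for 24 hr at 32C. Viability was measured as ATP content by luminescence, and AC50 values came from Hill fits.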
HTT-AS act = HTT-AS promoter activation; hit rate 0.24% among 48,000; HEK293 HTT-AS promoter firefly luciferase reporter, 24 h; response scale: percent change from vehicle, -100% = no light; Potency, µM (top dose mostly 57.5 µM), for inactives: at the highest dose activity change, positive = activation, usual class: activators; AID 1508624; note: potency is the fitted concentration of half-maximal effect; nearly all actives have a fitted effect of over 55% in size
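HEK293 cells carrying firefly luciferase reporters were seeded at 2,500 per well in Opti-MEM and cultured for 24 h. They were then treated with compounds at up to 57.5 uM final for 24 h at 37 degrees C before Dual-Glo luminescence readout.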
Active calls of the source: *; u = inconclusive; x = no result shown; ! = not confirmed by another sample; [ ] = dose if it differs, or a comment. Unless noted, calls come from the whole dose curve; as a rule, active = well fitted curve in the direction sought with a large enough effect; inconclusive = small, poorly fitted or top-dose-only effect, or another doubt; inactive = no such curve, though single readings can be large; an effect the other way counts as inactive or inconclusive.

SMILES	HTT prom inh	p53null 39C tox	GPR32 ag	p53null 32C tox	HTT-AS act
CCCCCC(=O)Nc1ccc(NC(=O)c2cc3ccccc3o2)c(OC)c1	-13%	-25%	121*	-2%	-19%
CC(=O)c1ccc(N2CCN(S(=O)(=O)c3ccc(-c4coc(C)n4)cc3)CC2)cc1	u	7%	63*	-11%	-29%
COc1ccc(-c2nsc(NC(=O)c3ccccc3Br)n2)cc1	32%	-3%	20	2%	u
COc1ccc(NS(=O)(=O)c2ccc3nc(-c4ccccc4)[nH]c3c2)cc1	u	-7%	116*	-4%	-35%
COc1ccc(-c2noc(-c3cccnc3NCc3ccco3)n2)cc1	70%	7%	-9	1%	11µM*
CC(/C=N/Nc1nc2ccccc2[nH]1)=C\c1ccccc1	x	u	x	7.9µM*	x
Cc1cccc(C)c1NC(=O)CN(C)S(=O)(=O)c1ccc2[nH]c3c(c2c1)CCCC3	-23%	-20%	62*	10%	-38%
Cc1ccc(-n2ncc3c(NCCc4ccccc4)ncnc32)cc1C	21%	u	8	-12%	u
COc1cc(OC)c(NC(=O)CC(C)S(=O)(=O)c2ccc3c(c2)NC(=O)CO3)cc1Cl (configuration not stated)	7%	-20%	73*	-10%	-11%
CCOc1ccc(S(=O)(=O)N(C(=O)c2ccncc2)c2ccc3oc(C)c(C(=O)OC)c3c2)cc1	2µM*	u	-3	42%	-72%
CCC1CN(C(=O)N2CCC(C(=O)N3CCN(c4cccc(C)c4C)CC3)CC2)c2ccccc2O1 (configuration not stated)	20µM*	4%	-15	19%	-46%
Cc1cccc(OCC(=O)Nc2ccc(-c3nc4cc(C)ccc4o3)c(O)c2)c1	110%	u	-6	u	0.5µM*
CCCN(CCC)CC(O)Cn1cc(/C=C/C(=O)c2ccc(C)cc2)c2ccccc21 (configuration not stated)	u	u	-11	u	-21%
COc1ccc(-c2ccc3c(N4CCOC[C@H]4C)nc(N4CCOC[C@H]4C)nc3n2)cc1CO	u	x	x	x	-26%
CC(=O)c1cccc(NC(=O)CN2C(=O)c3cccnc3Sc3ccccc32)c1	4%	-15%	-6	-13%	13%
CN[C@@H](C)C(=O)N[C@H]1CN(C(=O)CC(C)C)CC[C@H]2CC[C@@H](C(=O)NC(c3ccccc3)c3ccccc3)N2C1=O	-18%	x	x	x	-32%
Fc1ccccc1Cc1cn2cc(-c3ccc(Cl)cc3)nc2s1	3%	u	68*	u	u
O=C(/C=C/Nc1ccccc1C(=O)O)c1cccs1	x	x	x	35µM*	x
Cc1nc(NC(=O)N2CCC[C@@H]2C(N)=O)sc1-c1csc(C(C)(C)C)n1	-5%	x	x	x	10%
Cc1cn2cc(C(=O)N(C)CCO)cc(N[C@@H]3CCOc4cccc(C)c43)c2n1	-12%	x	x	x	-21%
CCc1ccc(NC(=O)Cn2c(=O)oc3cc(S(=O)(=O)NCc4ccccc4)ccc32)cc1	u	-3%	73*	-5%	-38%
CC(C)S(=O)(=O)c1oc(-c2ccc(F)cc2)nc1S(=O)(=O)c1ccccc1	u	3.2µM*	-10	u	-96%
CCOC(=O)c1c(C)oc2ccc(N(C(=O)c3ccncc3)S(=O)(=O)c3ccc(F)cc3)cc12	u	31%	-7	27%	-34%
COc1ccc(NS(=O)(=O)c2ccc(-n3cccn3)cc2)cc1OC	7.9µM*	-7%	14	11%	-90%
Cc1ccc(NS(=O)(=O)c2ccc(-n3cccn3)cc2)cc1Cl	u	0%	73*	10%	-32%
SMILES	HTT prom inh	p53null 39C tox	GPR32 ag	p53null 32C tox	HTT-AS act
CCOC(=O)Cc1ccc(NC(=O)n2ncc3cc(Cl)ccc32)cc1	0.25µM*	-8%	8	-1%	-91%
CCOc1ccccc1NS(=O)(=O)c1ccc2oc(=O)c3ncn(C)c3c2c1	x	20µM*	21	-18%	x
COc1ccc2c3n(c(=NC(=O)c4cccnc4)nc2c1OC)CCN3	u	x	x	x	-29%
O=C(NCc1ccccn1)c1cc(-c2ccc(-c3ccccc3)cc2)nc2ccccc12	x	7.9µM*	x	x	x
CN(C/C=C/C#CC(C)(C)C)Cc1cccc2ccccc12	3%	x	95*	x	-10%
O=c1[nH]sc2cc(Cl)ccc12	-36%	x	32	x	u
COc1ccc(S(=O)(=O)N(C(=O)c2ccncc2)c2ccc3oc4c(c3c2)CCCC4)cc1	x	x	x	16%	x
O=C1NC(=O)C(=Cc2ccc(-c3ccc(F)cc3O)o2)S1	10%	x	x	x	u
CCOc1ccccc1Nc1nc(-c2cccc(Cl)c2)c2c(n1)-c1ccccc1OC2	16%	13µM*	-6	u	-3%
CS(=O)(=O)N(CC(=O)Nc1ccc(Br)cc1)c1ccccc1Br	-21%	-7%	61*	26%	-18%
O=C(NCC(c1cccs1)S(=O)(=O)c1cccs1)c1ccc(Cl)cc1 (configuration not stated)	-19%	5%	100*	-3%	-21%
COc1ccc(N2CCN(CC(O)COc3ccc(C)c(C)c3)CC2)cc1 (configuration not stated)	-22%	4%	-23	4%	0%
COc1cccc(C(=O)Nc2cccc(-c3nc4ncccn4c3C)c2)c1	3%	-1%	61*	-16%	6%
CCCC(O)c1nc2ccccc2n1CCCOc1ccc(Cl)cc1 (configuration not stated)	u	7%	68*	-2%	-39%
COC(=O)c1ccc2c(c1)N(CC(=O)Nc1cccc(C(F)(F)F)c1)C(=O)c1ccccc1S2	-21%	-20%	107*	-6%	-15%
CNCCC(Oc1ccc(C(F)(F)F)cc1)c1ccccc1 (configuration not stated)	-9%	x	104*!	x	-27%
CCC(=O)Nc1ccc2nc(SCCOc3ccc(C)cc3OC)sc2c1	-14%	-18%	93*	-3%	-12%
O=S(=O)(Nc1cccc(C(F)(F)F)c1)c1ccc(NS(=O)(=O)c2ccc3c(c2)OCCO3)cc1	u	8%	u	10%	-40%
CCN(CC)CCNC(=O)COc1ccc(Cl)cc1	5%	x	12	x	-1%
Cn1c(=O)n(C)c2cc(N3CCCCC3)c(NC(=O)c3c(F)cccc3F)cc21	x	-4%	118*	-7%	x
